Measured values reported in ChEMBL document CHEMBL4888484, “Replenishing the malaria drug discovery pipeline: Screening and hit evaluation of the MMV Hit Generation Library 1 (HGL1) against asexual blood stage Plasmodium falciparum ,using a nano luciferase reporter read-out” (2022).
The campaign covered roughly 150,000 compounds. About 540 (0.36%) showed an effect of 50% or more. This is one part of a sample in which strong results are shown more often than they occur.

test system: Plasmodium falciparum; assay: Primary screen in NF54 nanoGlo assay, in single point, at 2uM, 72h; a lower Z score goes with more inhibition; type: functional, Erythrocyte; settings: timepoint 72 hour

Structure (SMILES) | % Inhibition [%] | Z score
CC(C)(C)OC(=O)NCc1cccnc1NC(=O)Cc1ccoc1 | 10 | -1.94
Cc1ccc(S(=O)(=O)NCCn2c3ccccc3c3c(C)cc(C)nc32)cc1 | -5 | 0.73
O=C(CN1CCCCC1)Nc1cc(C2CC2)nn1-c1ccccc1 | 1 | -0.24
CCOc1cc(C(=O)Nc2ccc3nc4c(c(Nc5ccc(OC)c(OC)c5)c3c2)CCCC4)cc(OCC)c1OCC | 93 | -11.16
CCOCCCNCc1ccc(F)cc1 | -10 | 1.59
Cc1cccn(CC(=O)NCC(=O)Nc2cccnc2)c1=O | -6 | 0.7
c1ccc2oc(-c3nc(C4CC4)n[nH]3)cc2c1 | -12 | 1.37
COCCC(CNC(C)c1nccnc1C)NC(=O)OC(C)(C)C (configuration not stated) | -12 | 1.51
Cc1csc(Oc2ccc(N)cc2F)n1 | -12 | 1.47
O=C(Cc1ccc(N(Cc2ccc(F)cc2)C(=O)c2cccc(F)c2)cc1)NCc1ccccc1 | -2 | 0.3
COc1ccc(C(=O)N2CCN(C(=O)c3cccnc3)[C@@H](C(=O)N[C@H]3CCCNC3=O)C2)cc1 | -7 | 1.08
c1ccn2cc(Cc3nc(C4CC4)cs3)nc2c1 | 5 | -0.54
C[C@@H](NC(=O)NC1CCc2[nH]cnc2C1)c1ccc(F)cc1 (some centres not stated) | -10 | 1.89
O=C(COc1ccc(Cl)cc1)N1CC[C@H](Oc2ccc3ccccc3n2)C1 | -18 | 3.35
COC[C@H]1CCCN1C[C@@H]1OC[C@H](NC(=O)c2ccc(C#N)cc2)[C@H]1O | 9 | -1.07
Cc1sc2nc(-c3ccccn3)nc(NCC(=O)N3CCC(O)CC3)c2c1-c1ccccc1 | 25 | -2.12
Cc1ccc2c(c1)c1c(n2CCc2ccncc2)CCCN(C)C1 | 4 | -0.46
CCn1cnc2c(N3CCCOC3)ncnc21 | -5 | 0.67
CN1CCCN(c2nc(C(F)(F)F)nc3cc4c(cc23)OCO4)CC1 | -8 | 1.28
CCc1nc2cc(N3CCC(C(=O)N[C@@H](C)CC)CC3)cnc2nc1CC | -9 | 1.42
CN1CCCN(c2ccc3ccc(F)cc3n2)CC1 | -5 | 0.48

Structure (SMILES) | % Inhibition [%] | Z score
CN(Cc1ccsc1)C(=O)c1cccs1 | -2 | 0.22
Cc1ccc(N2C(=O)C3C4C=CC(C4=C4CCCCC4)C3C2=O)cc1Cl (configuration not stated) | -11 | 1.34
Cc1ccc(C(=O)c2nocc2C(=O)c2cccnc2)cc1 | 1 | -0.19
O=C(N1CCCN(C2CCC2)CC1)C1(c2ccccc2)CCOCC1 | -14 | 2.36
COc1ccc(CC(=O)Nc2cc(C)n(-c3cccc(Cl)c3)n2)cc1 | 80 | -8.55
C[C@H](NCCn1cccn1)C(=O)N1CCCCC1 | 3 | -0.33
Cn1c(=O)c2c(-c3ccc(Br)cc3)n(-c3cccc4cccnc34)cc2n(C)c1=O | -4 | 0.72
CCCN1CCC(NCc2ccc(-c3cccc(Cl)c3Cl)o2)CC1 | 55 | -11.87
CCC(=O)Nc1cc(NC(=O)N(CC)CC2CCOCC2)ccc1OC | -8 | 1.44
CCc1cnc(Cn2nc(-c3ccccc3)cc(C(F)(F)F)c2=O)o1 | -6 | 0.55
NC(=O)NCCC[C@@H]1NC(=O)[C@H](Cc2ccccc2)NC1=O | -12 | 1.78
CCOc1cc(CN2CC[S+]([O-])CC2)ccc1OC | 6 | -1.1
O=C1N[C@H]2C[C@@H](C(=O)NC[C@H]3O[C@H](CCOc4cc(-c5ccccc5)ccc41)CC[C@@H]3O)N(Cc1ccc3c(c1)OCO3)C2 | 51 | -1.36
Cn1cncc1CCN1CCC[C@H](NC(=O)OC(C)(C)C)C1 | -12 | 1.84
CC(C)C(=O)Nc1ccc(-c2cc(-c3ccc(NC(=O)C(C)C)cc3)nc(-c3ccncc3)n2)cc1 | 38 | -10.15
Cc1n[nH]c(C)c1CCCNC(=O)[C@@H]1Cc2ccccc2CN1C | -7 | 1.24
Cc1ccc2nc(-c3cc4ccccc4o3)cn2c1 | 61 | -5.65
CC(=O)Nc1ccc(-c2cc(-c3ccccc3)nc(-c3ccccc3)n2)cc1 | -14 | 2.76
O=C(Nc1ccc(C2(c3ccc(NC(=O)c4ccc(F)cc4)cc3)c3ccccc3C(=O)c3ccccc32)cc1)c1ccc(F)cc1 | 77 | -2.85
Cn1cc(C(=O)N[C@H]2CCN(c3ccc(F)c(Cl)c3)C2)cn1 | -3 | 0.57
N[C@@H]1CCN(C(=O)c2cccnc2Oc2cccc(Br)c2)C1 | -12 | 1.38

Structure (SMILES) | % Inhibition [%] | Z score
c1c[nH]c(-c2nc(C3CCOCC3)n[nH]2)c1 | -6 | 1.12
CC(NCC(O)COc1ccc2c(c1)OCO2)c1ccccc1 (configuration not stated) | -9 | 1.69
COCC(O)CN1CCC(NC2CCCc3cc(F)ccc32)CC1 (configuration not stated) | 1 | -0.12
CN1CCC(N(C)CC(NCC2CCC=CO2)c2ccccc2)CC1 (configuration not stated) | -4 | 0.49
Cc1c(-c2n[nH]c3c2CN(C(=O)c2csnn2)CC3)cccc1C(F)(F)F | -12 | 1.03
CC12CN(S(=O)(=O)c3ccc4c(c3)OCCO4)C3(C(=O)OCc4ccccc4)CC1CCC23C (configuration not stated) | 70 | -8.79
COc1ccc(-c2cc(C(=O)N[C@H]3CCN(c4ccc(=O)[nH]n4)C3)c(C)n2C)cc1 | 82 | -5.36
COc1ccc(CNc2nc(-c3nnc(-c4ccccc4)o3)nc3ccccc23)cc1 | 55 | -10.02
CCC1([C@@](O)(C#CCN(Cc2ccccc2)C(C)(C)C)c2ccccc2)CCCC1 | 33 | -3.73
Cc1ccc(Oc2nc(N3CCOCC3)nc3c2CN(S(=O)(=O)c2cccc(Cl)c2)CC3)cc1 | 8 | -1.2
CC1=C(c2ccc(Cl)cc2)S(=O)(=O)N=C1N1CCC(C(=O)NCCN(C)C)CC1 | -18 | 1.96
C[C@@H](CN)N(C)c1ccnc2cc(Br)cnc12 | 99 | -17.88
O=C(COc1ccc(Cl)cc1)NC1CCN(Cc2ccccc2)CC1 | -10 | 0.93
CCN1C[C@]2(CCCN(C(=O)c3ccccc3N3CCCC3)C2)CCC1=O | 7 | -1.03
Cc1nc2ccc(NC(=O)C3C4C=CC(C4)C3C(=O)O)cc2s1 (configuration not stated) | 7 | -1.15
O=C(Nc1cccc2cccnc12)c1ccccn1 | 79 | -8.04
C[C@@H](CN1CCOCC1)NC(=O)c1cccc2c1C(=O)OC2(C)C | 2 | -0.36
Cc1cccc(C(NC(=O)[C@@H]2CCCO2)C(F)(F)F)c1 (some centres not stated) | -6 | 0.81
COc1ccccc1-c1cc2nc(C)cc(N3CCN(Cc4ccccc4)CC3)n2n1 | -10 | 1.85
CCc1ccc(CN2CCC[C@H](CNC(=O)c3ccc[nH]3)C2)nc1 | -4 | 0.44
CN(CC1(CO)CCCC1)C(=O)CN1CCCCC1 | -8 | 1.48

Structure (SMILES) | % Inhibition [%] | Z score
CCOC(=O)C1(C(=O)NCc2cc(C)on2)CCCC1 | 7 | -0.84
COc1ccccc1C(=O)NC1=NN2C(=NC(c3ccc(Cl)cc3)=C[C@H]2c2ccc(Cl)cc2)N1 | 97 | -10.07
CCN1CCN(Cc2cccc3cccnc23)C(C)(C)C1=O | -9 | 1.65
Cc1nc(N2C(=O)N(C)C3(CCCC3)C2=O)oc1C | 3 | -0.31
Cc1ccccc1OCC(=O)NS(C)(=O)=O | -1 | 0.11
COc1nc(NCC[C@H]2CCCCN2C)ncc1F | 3 | -0.58
Cn1cnc2c(NCC(=O)N3CCN(c4ccccc4)CC3)ncnc21 | -1 | 0.15
Cc1oc(C2CCN(C(=O)Nc3cccc(F)c3C)CC2)nc1C(=O)N1CCCC1 | -3 | 0.55
CC(C)NC(=O)CN(C)CC(=O)Nc1cc(C2CCCC2)nn1-c1ccccc1 | 1 | -0.16
COc1cccc(Cl)c1CN[C@H]1CCCc2occc21 | -24 | 2.8
CCc1ccc(-c2cc3n(n2)C[C@@](C)(C(=O)NC2CCCCC2)N(c2cc(C)cc(C)c2)C3=O)cc1 | 71 | -11.34
CN(Cc1ccccc1)C(=O)c1nc2ccccc2s1 | -10 | 1.35
CCOc1ccc(Nc2c3ccccc3nc3ccccc23)cc1 | 81 | -10.53
O=C(CCn1nc2ccccn2c1=O)Nc1cnccc1Nc1ccc(F)cc1 | -25 | 4.76
O=c1nc2n(nc1-c1ccccc1)C1(CCC1)Nc1ccccc1-2 | 54 | -13.48
COc1ccc(S(=O)(=O)N2CCC(n3cnnc3C)CC2)cc1Cl | -11 | 1.63
CCc1nc2ccccc2c(C(=O)N2CCN(c3cc(OC)ncn3)CC2)c1C | -13 | 1.69
CCc1cccc(NC(=O)Cc2nc(-c3cccnc3)n[nH]2)c1 | -13 | 2.1
